Results: PubChem BioAssay AID795 (NMMLSC, 2007)
Among all 24,000 compounds or so, about 130 (0.54%) were called active. This is one part of a sample in which actives are shown more often than they occur.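 The calls were made as follows: active = side scatter shift above 30%; inactive = the rest.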 Square brackets hold non-standard residues; d marks the D form. Peptide text beside a SMILES is read from it. ξ: configuration not given here. ξV = CC(C)C(N)C(=O)O

Assay: inducers of granularity increase in LNCaP cells – cell-based, flow cytometry side scatter, primary screen (AID 795);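 also: androgen-responsive LNCaP prostate cancer cells in charcoal-stripped serum medium; percent of cells past a gate set so DMSO wells show 10% shift; higher shift means more granular cells and more differentiation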
Details: LNCaP differentiation, 4 d, at 10 µM, stronger effect = higher value

Row | Compound | side scatter shift
1 | CCOC(=O)c1ccc(NC(=O)Cn2nnc(-c3ccc(C)cc3)n2)cc1 | 12% (inactive)
2 | Cc1ccc(NC(=O)c2nc[nH]c2C(=O)N2CCCCC2)c(C(=O)c2ccccc2)c1 | 14% (inactive)
3 | Cn1c(C(=O)NCCCN2CCN(c3cccc(Cl)c3)CC2)cc2c(=O)n(C)c3ccccc3c21 | 92% (active)
4 | CC1(C)CC(O)C(CCC(O)c2ccccc2)C(C)(C)N1 (configuration not stated) | 5% (inactive)
5 | CC1(C)CC(=O)C=C(NCc2ccncc2)C1 | 6% (inactive)
6 | Cc1ccc(C)c(NC(=O)CSc2nnc(Cc3cccn3C)n2-c2ccc(F)cc2)c1 | 12% (inactive)
7 | O=C(C1CC1)N1CCN=C1SCc1ccc(Cl)cc1 | 11% (inactive)
8 | COc1ccc(OC)c(CNC(=O)CCc2nc(-c3cccs3)no2)c1 | 12% (inactive)
9 | COc1ccc(OCc2ccc(-c3nc4ccccc4c(=O)n3N)o2)cc1 | 6% (inactive)
10 | Fc1cc(F)c2nc(N3CCOCC3)sc2c1 | 5% (inactive)
11 | Cc1ccc(-n2nc3cc(Cl)c(NC(=O)c4ccco4)cc3n2)cc1 | 36% (active)
12 | CC(=O)NC(C(=O)NCC(N)=O)C(C)C (configuration not stated) (Ac-[ξV]-Gly-NH2) | 7% (inactive)
13 | Cc1ccc(N2CCN(c3ccc(C)cc3)C2c2ccccn2)cc1 | 16% (inactive)
14 | CC(CCc1ccccc1)NC(=O)c1ccc(Br)o1 (configuration not stated) | 5% (inactive)
15 | CCOC(=O)C1(c2ccccc2)NC(c2ccc(N(C)C)cc2)C2C(=O)N(C)C(=O)C21 (configuration not stated) | 11% (inactive)
16 | Cc1ncn(C23CC4CC(CC(O)(C4)C2)C3)n1 | 9% (inactive)
17 | CCc1nnc(NC(=O)CSc2nnc(Cc3ccccc3)n2-c2ccc(OC)cc2)s1 | 6% (inactive)
18 | COCCN1C(=O)c2oc3c(C)cc(C)cc3c(=O)c2C1c1cccc(O)c1 (configuration not stated) | 3% (inactive)
19 | CCOC(=O)C1CCN(C(=O)CSc2cc(=O)n(C)c3ccccc23)CC1 | 8% (inactive)
20 | O=c1cc(O)nc(SCc2ccccc2Cl)[nH]1 | 7% (inactive)
21 | COc1ccccc1NC(=O)CSc1nnc(Cc2cccn2C)n1-c1ccc(F)cc1 | 14% (inactive)

Row | Compound | side scatter shift
22 | Cc1cc(C)nc(SCc2nnc(SCC(=O)Nc3ncc(C)s3)n2Cc2ccco2)n1 | 16% (inactive)
23 | Cc1cc(C)nc(-n2nc(C)cc2NC(=O)c2ccc(Br)o2)n1 | 9% (inactive)
24 | O=S(=O)(Nc1ccccn1)c1ccc(Oc2ccccc2)cc1 | 13% (inactive)
25 | COc1ccc(OC)c(NC(=O)CC(Cc2ccccc2OC)C(=O)O)c1 (configuration not stated) | 15% (inactive)
26 | CC(C)n1c(NCc2c[nH]c3ccccc23)nc2ccccc21 | 14% (inactive)
27 | Cc1ccc(N2C(=O)c3oc4ccccc4c(=O)c3C2c2cccnc2)nc1 (configuration not stated) | 3% (inactive)
28 | CCCCOC(=O)NCN1C(=O)C2C3C=CC(C3)C2C1=O (configuration not stated) | 11% (inactive)
29 | CCN(Cc1ccccc1)C(=O)CSc1nc(C)cc2c1C(=O)OC2 | 4% (inactive)
30 | Cc1nn(Cc2ccc(Cl)c(Cl)c2)c(C)c1NC(=O)c1cc(C2CC2)on1 | 13% (inactive)
31 | S=C1SCN(CCN2CCOCC2)CN1Cc1ccccc1 | 18% (inactive)
32 | Cc1ccsc1C(C(=O)NC1CCCCC1)N(C(=O)Cc1cccs1)C1CC1 (configuration not stated) | 9% (inactive)
33 | OCCNCCCCOc1ccccc1F | 7% (inactive)
34 | Cn1c(=O)cc(SCC(=O)N2CCCC2)c2cc(Cl)ccc21 | 9% (inactive)
35 | COC(=O)c1[nH]c2ccccc2c1NS(=O)(=O)c1ccc(OC)cc1OC | 10% (inactive)
36 | COc1ccc2c(CC(=O)Nc3nnc(C4CC4)s3)coc2c1 | 7% (inactive)
37 | CCOC(=O)c1ccc2[nH]c(C)c(CN3CCN(C)CC3)c(=O)c2c1 | 10% (inactive)
38 | CC(=O)NC(C)c1nc2ccccc2n1Cc1ccccc1F (configuration not stated) | 7% (inactive)
39 | Cc1ccc(N(C(=O)CC2NC(=O)NC2=O)C2(C(=O)NC3CCCC3)CCCCC2)cc1 (configuration not stated) | 0% (inactive)
40 | CCCC(=O)Nc1cccc(-c2cn3ccsc3n2)c1 | 3% (inactive)
41 | Cc1cccc(C2c3c(n(C)c(=O)n(C)c3=O)N=C3c4ccccc4C(=O)C32)c1 (configuration not stated) | 36% (active)
42 | CCC(C)(C)n1nnnc1C(c1ccccc1OC)N1CCSCC1 (configuration not stated) | 10% (inactive)

Row | Compound | side scatter shift
43 | O=C(Cn1c(=O)n(Cc2ccco2)c(=O)c2ccccc21)NCC1CCCO1 (configuration not stated) | 3% (inactive)
44 | O=C(NCCc1ccc(Cl)cc1)C1CC(=O)N(C2CCCCC2)C1 (configuration not stated) | 24% (inactive)
45 | CCOC(=O)N1CCC(NC(=O)Cc2cn(C)c3ccccc23)CC1 | 8% (inactive)
46 | CCOc1c(OC)cc(C2C(C#N)=C(N)Oc3n[nH]c(-c4ccncc4)c32)cc1OC (configuration not stated) | 4% (inactive)
47 | COc1ccccc1CNC(=O)CCCNS(=O)(=O)c1cccc2nsnc12 | 4% (inactive)
48 | O=C(COC(=O)C12CC3CC(CC(C3)C1)C2)NCc1ccco1 | 12% (inactive)
49 | COc1cccc(OCC(=O)Nc2ccccc2C(N)=O)c1 | 9% (inactive)
50 | O=C(CNS(=O)(=O)c1ccc(Br)s1)NCc1ccc2c(c1)OCO2 | 9% (inactive)
51 | CCOC(=O)c1nc(-c2ccc3c(c2)OCO3)[nH]c1C | 7% (inactive)
52 | COc1ccc(Cc2nnc(NC(=O)Cc3cccs3)s2)cc1 | 23% (inactive)
53 | COc1cc2ccccc2cc1C(=O)Nc1ccc(S(=O)(=O)Nc2cc(C)on2)cc1 | 12% (inactive)
54 | OCc1nc(CO)n(Cc2ccccc2)n1 | 7% (inactive)
55 | Cn1c2ccccc2c2c(C(=O)N3CCN(c4ccc(F)cc4)CC3)cn(C3CCCC3)c(=O)c21 | 1% (inactive)
56 | O=C(CCN1C(=O)c2ccncc2C1=O)Nc1ccc2c(c1)OCCO2 | 13% (inactive)
57 | Fc1ccc2nc(Nc3nc4c(s3)CCCC4)sc2c1 | 11% (inactive)
58 | CCn1c(SCC(=O)Nc2ccc3c(c2)OCCO3)nc2c(c1=O)SC(C)C2 (configuration not stated) | 8% (inactive)
59 | COc1ccc(CCNC(=O)c2ccc3c(c2)NC(=O)C(N2CCOCC2)S3)cc1OC (configuration not stated) | 18% (inactive)
60 | Cc1cccn2c(=O)c3cc(C#N)c(=O)n(CCCN4CCOCC4)c3nc12 | 4% (inactive)
61 | O=C(c1ccco1)N1CCN(CC(=O)N(C2CCCCC2)C2CCS(=O)(=O)C2)CC1 (configuration not stated) | 9% (inactive)
62 | CCCCN(CC)CCCNC(=O)CS(=O)(=O)Cc1nc(-c2cccc(OC)c2)oc1C | 7% (inactive)
63 | C=CCn1c(=N)n(CC(O)COc2ccc(OC)cc2)c2ccccc21 (configuration not stated) | 8% (inactive)

Row | Compound | side scatter shift
64 | N#CC1=C(N)C(C#N)(C#N)[C@H](c2ccsc2)[C@H]2COCC=C12 | 9% (inactive)
65 | CCOC(=O)N1CCC(C(N)=O)CC1 | 12% (inactive)
66 | Cc1cc(=O)n(C)c(=O)n1CCCNc1ccccc1 | 9% (inactive)
67 | Cn1c(CNC(=O)C(C)(C)C)nc2ccccc21 | 3% (inactive)
68 | COc1ccc(N2C(=O)C3CCCN3C2c2cccs2)cc1 (configuration not stated) | 9% (inactive)
69 | Cc1ccc(-c2nnc(SC(C)C#N)n2N)cc1 (configuration not stated) | 11% (inactive)
70 | CCOC(=O)CSc1nnc(CNC(=O)Cc2ccccc2)n1-c1ccccc1OC | 15% (inactive)
71 | C/C(=N\O)C1(C)N(O)C(C)(C)C(c2ccc(Br)cc2)=[N+]1[O-] (configuration not stated) | 11% (inactive)
72 | O=C(c1ccco1)N1CCN(c2cccc(Cl)c2)CC1 | 16% (inactive)
73 | Clc1ccc(Cn2ncc3c(NCc4cccnc4)ncnc32)cc1 | 11% (inactive)
74 | CCCCCCn1c(CN2CCCC(C)C2)nc2c1c(=O)n(C)c(=O)n2C (configuration not stated) | 7% (inactive)
75 | COc1ccccc1NC(=O)C1=C(C)Nc2ncnn2C1c1ccc(C)o1 (configuration not stated) | 16% (inactive)
76 | CC1(C)C(=O)Nc2ccccc2N1C(=O)COC(=O)Cn1cnc2ccccc2c1=O | 7% (inactive)
77 | CCc1c(C)nc(N2CCN(Cc3ccccc3)CC2)[nH]c1=O | 8% (inactive)
78 | CCOC(=O)C1C(=O)C=C(c2ccc(OC)cc2)CC1c1ccco1 (configuration not stated) | 5% (inactive)
79 | O=c1c(-c2ccccc2)coc2c(CN3CCOCC3)c(O)ccc12 | 9% (inactive)
80 | CCOC(=O)c1c(N)c(C#N)nn1-c1ccccc1C(=O)OC | 6% (inactive)
81 | COc1cccc(NC(=O)Nc2nnc(N3CCCCC3C)s2)c1 (configuration not stated) | 6% (inactive)
82 | NC(=O)CSC1=Nc2ccccc2C2=NC(CCC(=O)NCc3ccc(F)cc3)C(=O)N12 (configuration not stated) | 0% (inactive)
